From PubChem BioAssay (Tox21)
Several values for one entry are separate records, joined by “and”; a condition that tells them apart may be missing. Identical values can stand only once. Results filed as inconclusive are left out. Some compounds were tested as several samples or in several runs, with calls that do not always agree. Activity calls are given as the source filed them. Unless noted, calls follow the shape of the dose curve; as a rule, active = well fitted curve in the direction sought with a large enough effect in the repeat runs; inconclusive = weak or mixed curves; inactive = no such curve, though single readings can be large; an effect the other way counts as inactive or inconclusive.

Experiments:
[1] = qHTS assay to identify aromatase inhibitors - cell viability counter screen (AID 743084);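 also: cells stimulated with testosterone during compound exposure; nearly all actives have a fitted effect of over 55% in size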; also: potency is read from the fitted curve at half-maximal effect
[2] = qHTS assay to identify small molecule that activate the aryl hydrocarbon receptor (AhR) signaling pathway - cell viability counter screen (AID 743086); also: nearly all actives have a fitted effect of over 45% in size; also: potency is read from the fitted curve at half-maximal effect
How it was run: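 HepG2-AhR-luc (HG2L7.5c1) cells, 4000/well, were preincubated 5 h at 37C, exposed to compound in qHTS format for 24 hr at 37C, then given CellTiter-Fluor for 30 min; viability was read as fluorescence in the reporter wells.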

[3] = qHTS assay to identify small molecule antagonists of the peroxisome proliferator-activated receptor gamma (PPARg) signaling pathway - cell viability counter screen (AID 743194); conditions: Potency: co-treated with 50 nM rosiglitazone unless noted; also: nearly all actives have a fitted effect of over 55% in size; also: potency is read from the fitted curve at half-maximal effect
How it was run: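 PPARg-UAS-bla HEK293H cells were plated, rested 5 h at 37 C, then treated with compounds plus rosiglitazone (50 nM final) for 17 h at 37 C; viability was then read by CellTiter-Glo luminescence after 30 min at room temperature.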

[4] = qHTS assay for small molecule agonists of the antioxidant response element (ARE) signaling pathway - cell viability counter screen (AID 743203; calls by dose curve; also: nearly all actives have a fitted effect of over 55% in size; also: potency is read from the fitted curve at half-maximal effect)
How it was run: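 ARE-bla HepG2 cells were plated, rested 5 h at 37C/5% CO2, then exposed to compounds in DMSO for 16 h. Viability was read as CellTiter-Glo luminescence after 30 min at room temperature, in the same wells as the ARE screen.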

[5] = qHTS assay for small molecule activators of the heat shock response signaling pathway - cell viability counter screen (AID 743209); also: nearly all actives have a fitted effect of over 50% in size; also: potency is read from the fitted curve at half-maximal effect
How it was run: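 HSE-bla HeLa cells plated overnight, then exposed to Tox21 compounds (23 nL in DMSO) for 5 h at 37 C. After the bla reporter read, CellTiter-Glo was added in the same wells and luminescence read after 30 min at room temperature.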

[6] = qHTS assay to identify small molecule agonists of the peroxisome proliferator-activated receptor delta (PPARd) signaling pathway - cell viability counter screen (AID 743211); also: nearly all actives have a fitted effect of over 55% in size; also: potency is read from the fitted curve at half-maximal effect
How it was run: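 Tox21 library compounds, delivered in DMSO, were incubated 17 h with PPARd-bla HEK293H cells; cytotoxicity was taken from CellTiter-Glo luminescence read 30 min after reagent addition.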

[7] = qHTS assay to identify small molecule agonists of the farnesoid-X-receptor (FXR) signaling pathway - cell viability counter screen (AID 743218); also: nearly all actives have a fitted effect of over 45% in size; also: potency is read from the fitted curve at half-maximal effect
How it was run: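 FXR-UAS-bla HEK 293T cells exposed to compounds for 16 h at 37C. Cytotoxicity read in the same wells by CellTiter-Glo luminescence after 30 min at room temperature, following the beta-lactamase FRET read.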

[8] = qHTS assay to identify small molecule antagonists of the farnesoid-X-receptor (FXR) signaling pathway - cell viability counter screen (AID 743221; active = well fitted cell-killing curve with a large enough effect in the repeat runs, not every such curve was filed as active; also: nearly all actives have a fitted effect of over 50% in size; also: potency is read from the fitted curve at half-maximal effect)
How it was run: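 Cytotoxicity is taken from ATP luminescence (CellTiter-Glo, 30 min, room temperature) in FXR-bla HEK 293T cells previously incubated 16 h at 37 C with compound and chenodeoxycholic acid at 50 uM final.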

[9] = target: Peroxisome proliferator-activated receptor gamma (Homo sapiens) (UniProt P37231); assay: qHTS assay to identify small molecule agonists of the peroxisome proliferator-activated receptor gamma (PPARg) signaling pathway (AID 743094; active = well fitted activation curve with a large enough effect in the signal ratio in the repeat runs, not every such curve was filed as active; the % refers to the signal ratio; also: potency is read from the fitted curve at half-maximal effect)
Peroxisome proliferator-activated receptor gamma (Homo sapiens), sequence (P37231 whole entry, looked up): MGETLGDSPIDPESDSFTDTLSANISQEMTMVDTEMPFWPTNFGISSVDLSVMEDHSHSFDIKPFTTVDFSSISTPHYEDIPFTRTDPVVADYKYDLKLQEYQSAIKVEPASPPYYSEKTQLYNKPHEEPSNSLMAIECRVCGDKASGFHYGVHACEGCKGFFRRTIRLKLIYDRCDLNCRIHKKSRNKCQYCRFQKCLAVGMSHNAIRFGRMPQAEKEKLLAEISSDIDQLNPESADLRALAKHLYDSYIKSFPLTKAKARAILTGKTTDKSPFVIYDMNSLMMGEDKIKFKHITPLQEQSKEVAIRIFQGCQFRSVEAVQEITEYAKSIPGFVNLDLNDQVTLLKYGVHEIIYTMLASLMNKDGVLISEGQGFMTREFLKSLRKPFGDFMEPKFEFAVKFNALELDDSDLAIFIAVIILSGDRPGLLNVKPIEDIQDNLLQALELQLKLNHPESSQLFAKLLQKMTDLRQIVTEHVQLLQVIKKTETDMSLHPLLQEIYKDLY
How it was run: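 GeneBLAzer PPARg UAS-bla HEK293H cells were plated, rested 5 h, then exposed to compounds for 17 h at 37C. Beta-lactamase activity was read by LiveBLAzer B/G FRET substrate fluorescence after 1 h at room temperature.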

[10] = qHTS assay for small molecule agonists of the antioxidant response element (ARE) signaling pathway (AID 743202; active = well fitted activation curve with a large enough effect in the signal ratio in the repeat runs, not every such curve was filed as active; the % refers to the signal ratio; also: potency is read from the fitted curve at half-maximal effect)
How it was run: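 Compounds delivered in DMSO to ARE-bla HepG2 cells (2,000 cells/well, pre-incubated 5 h) and left 16 h at 37 C. LiveBLAzer B/G FRET substrate then added for 2 h at RT before fluorescence reading.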

[11] = qHTS assay for small molecule activators of the heat shock response signaling pathway (AID 743210; active = well fitted activation curve with a large enough effect in the signal ratio in the repeat runs, with a control signal flat, not every such curve was filed as active; the % refers to the signal ratio;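 also: HeLa cells with beta-lactamase reporter driven by heat shock elements; series mostly up to about 63 µM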)
How it was run: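 Reporter gene assay: HeLa cells stably bearing an HSE-bla construct, compound treatment 5 h at 37 C, LiveBLAzer substrate 2.5 h at RT, fluorescence intensity.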

[12] = target: Peroxisome proliferator-activated receptor delta (Homo sapiens) (UniProt Q03181); assay: qHTS assay to identify small molecule agonists of the peroxisome proliferator-activated receptor delta (PPARd) signaling pathway (AID 743212; calls by dose curve)
Peroxisome proliferator-activated receptor delta (Homo sapiens), sequence (Q03181 whole entry, looked up): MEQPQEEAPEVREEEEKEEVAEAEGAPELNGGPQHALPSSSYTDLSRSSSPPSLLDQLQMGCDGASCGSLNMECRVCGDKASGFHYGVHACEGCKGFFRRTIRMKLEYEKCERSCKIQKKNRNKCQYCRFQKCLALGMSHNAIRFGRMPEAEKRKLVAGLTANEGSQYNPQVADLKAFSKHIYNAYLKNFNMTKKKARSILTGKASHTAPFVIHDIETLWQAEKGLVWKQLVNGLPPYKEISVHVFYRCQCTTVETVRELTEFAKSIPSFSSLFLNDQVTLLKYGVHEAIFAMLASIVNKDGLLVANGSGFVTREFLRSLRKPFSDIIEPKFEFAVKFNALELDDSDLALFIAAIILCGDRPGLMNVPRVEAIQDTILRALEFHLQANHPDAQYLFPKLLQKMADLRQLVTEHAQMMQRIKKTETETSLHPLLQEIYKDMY
How it was run: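 A PPARd-bla HEK293H line with beta-lactamase under an Upstream Activator Sequence is treated with compounds at 37 C. Substrate loading for 2 h at room temperature precedes the fluorescence measurement.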

[13] = target: Peroxisome proliferator-activated receptor delta (Homo sapiens) (UniProt Q03181); assay: qHTS assay to identify small molecule antagonists of the peroxisome proliferator-activated receptor delta (PPARd) signaling pathway (AID 743215; active = well fitted inhibition curve with a large enough effect in the signal ratio in the repeat runs, not every such curve was filed as active; the % refers to the signal ratio;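 also: cells stimulated with agonist L165041 at 300 nM final during compound exposure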; also: potency is read from the fitted curve at half-maximal effect)
How it was run: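 PPARd-bla HEK293H cells (UAS-bla reporter) preincubated 5 h, then given compound plus 300 nM final L165041 agonist for 17 h at 37 C. Beta-lactamase activity read by LiveBLAzer B/G FRET substrate fluorescence after 2 h at room temperature.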

[14] = target: Bile acid receptor (Homo sapiens) (UniProt Q96RI1); assay: qHTS assay to identify small molecule antagonists of the farnesoid-X-receptor (FXR) signaling pathway (AID 743217; active = well fitted inhibition curve with a large enough effect in the signal ratio in the repeat runs, not every such curve was filed as active; the % refers to the signal ratio)
Bile acid receptor (Homo sapiens), sequence (Q96RI1 whole entry, looked up): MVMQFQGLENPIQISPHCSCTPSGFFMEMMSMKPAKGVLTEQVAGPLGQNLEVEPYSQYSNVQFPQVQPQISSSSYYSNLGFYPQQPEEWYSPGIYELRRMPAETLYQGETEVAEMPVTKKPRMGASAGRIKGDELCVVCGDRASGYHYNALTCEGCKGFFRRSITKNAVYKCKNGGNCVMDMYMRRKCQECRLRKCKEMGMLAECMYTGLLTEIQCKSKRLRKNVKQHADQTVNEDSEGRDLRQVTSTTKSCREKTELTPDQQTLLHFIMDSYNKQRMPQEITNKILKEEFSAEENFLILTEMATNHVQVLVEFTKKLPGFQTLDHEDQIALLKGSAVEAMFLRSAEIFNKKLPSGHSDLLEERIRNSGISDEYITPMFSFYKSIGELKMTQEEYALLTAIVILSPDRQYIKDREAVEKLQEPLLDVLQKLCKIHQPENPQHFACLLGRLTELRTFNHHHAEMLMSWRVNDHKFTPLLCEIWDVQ
How it was run: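 FXR-UAS-bla HEK 293T cells (beta-lactamase reporter) given compound plus chenodeoxycholic acid (50 uM final), 16 h at 37C. LiveBLAzer B/G FRET substrate added for 2 h at room temperature; fluorescence read.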

[15] = target: Bile acid receptor (Homo sapiens) (UniProt Q96RI1); assay: qHTS assay to identify small molecule agonists of the farnesoid-X-receptor (FXR) signaling pathway (AID 743220; active = well fitted activation curve with a large enough effect in the signal ratio in the repeat runs, not every such curve was filed as active; the % refers to the signal ratio)
How it was run: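 Beta-lactamase reporter under UAS control in GeneBLAzer FXR HEK 293T cells (5000/well) measured with LiveBLAzer FRET substrate after 2 h at room temperature. Compound exposure lasted 16 h at 37C.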

[16] = target: Vitamin D3 receptor (Homo sapiens) (UniProt P11473); assay: qHTS assay to identify small molecule agonists of the vitamin D receptor (VDR) signaling pathway (AID 743222; calls by dose curve)
Vitamin D3 receptor (Homo sapiens), sequence (P11473 whole entry, looked up): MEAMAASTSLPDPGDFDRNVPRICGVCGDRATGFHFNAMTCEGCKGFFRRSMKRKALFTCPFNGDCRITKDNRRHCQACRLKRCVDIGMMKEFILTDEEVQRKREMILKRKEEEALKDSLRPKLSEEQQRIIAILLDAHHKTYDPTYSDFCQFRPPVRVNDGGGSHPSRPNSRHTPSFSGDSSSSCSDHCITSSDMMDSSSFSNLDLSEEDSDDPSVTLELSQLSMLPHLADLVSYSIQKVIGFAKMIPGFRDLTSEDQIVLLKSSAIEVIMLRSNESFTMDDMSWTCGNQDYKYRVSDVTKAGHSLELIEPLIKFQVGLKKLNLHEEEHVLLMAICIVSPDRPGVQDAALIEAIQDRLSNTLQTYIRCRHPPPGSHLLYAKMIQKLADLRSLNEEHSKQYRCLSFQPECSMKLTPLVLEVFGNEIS
How it was run: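 VDR-bla cells plated 4 h at 37 C, then exposed to compounds for 16 h at 37 C. Beta-lactamase reporter activity measured by fluorescence after 2 h room-temperature loading with LiveBLAzer B/G FRET substrate.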

[17] = target: Vitamin D3 receptor (Homo sapiens) (UniProt P11473); assay: qHTS assay to identify small molecule antagonists of the vitamin D receptor (VDR) signaling pathway (AID 743223; active = well fitted inhibition curve with a large enough effect in the signal ratio in the repeat runs, not every such curve was filed as active; the % refers to the signal ratio)
How it was run: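 Quantitative HTS in VDR-bla reporter cells stimulated with 1alpha,25-dihydroxyvitamin D3, 3 nM final. Compound exposure 16 h, 37C, 5% CO2. Read-out: beta-lactamase FRET substrate fluorescence, 2 h RT.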

[18] = qHTS assay to identify small molecule antagonists of the peroxisome proliferator-activated receptor delta (PPARd) signaling pathway - cell viability counter screen (AID 743213); also: nearly all actives have a fitted effect of over 50% in size; also: potency is read from the fitted curve at half-maximal effect
How it was run: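 PPARd-bla HEK293H cells (3000/well) got compound plus 300 nM L165041 agonist for 17 h at 37 C. Viability in the same wells came from CellTiter-Glo luminescence after 30 min at room temperature.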

[19] = target: Aryl hydrocarbon receptor (Homo sapiens) (UniProt P35869); assay: qHTS assay to identify small molecule that activate the aryl hydrocarbon receptor (AhR) signaling pathway (AID 743085);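 also: HG2L7.5c1 human HepG2 liver cells with stably integrated DRE-driven firefly reporter; series mostly up to about 70 µM; nearly all actives have a fitted effect of over 15% in size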
Aryl hydrocarbon receptor (Homo sapiens), sequence (P35869 whole entry, looked up): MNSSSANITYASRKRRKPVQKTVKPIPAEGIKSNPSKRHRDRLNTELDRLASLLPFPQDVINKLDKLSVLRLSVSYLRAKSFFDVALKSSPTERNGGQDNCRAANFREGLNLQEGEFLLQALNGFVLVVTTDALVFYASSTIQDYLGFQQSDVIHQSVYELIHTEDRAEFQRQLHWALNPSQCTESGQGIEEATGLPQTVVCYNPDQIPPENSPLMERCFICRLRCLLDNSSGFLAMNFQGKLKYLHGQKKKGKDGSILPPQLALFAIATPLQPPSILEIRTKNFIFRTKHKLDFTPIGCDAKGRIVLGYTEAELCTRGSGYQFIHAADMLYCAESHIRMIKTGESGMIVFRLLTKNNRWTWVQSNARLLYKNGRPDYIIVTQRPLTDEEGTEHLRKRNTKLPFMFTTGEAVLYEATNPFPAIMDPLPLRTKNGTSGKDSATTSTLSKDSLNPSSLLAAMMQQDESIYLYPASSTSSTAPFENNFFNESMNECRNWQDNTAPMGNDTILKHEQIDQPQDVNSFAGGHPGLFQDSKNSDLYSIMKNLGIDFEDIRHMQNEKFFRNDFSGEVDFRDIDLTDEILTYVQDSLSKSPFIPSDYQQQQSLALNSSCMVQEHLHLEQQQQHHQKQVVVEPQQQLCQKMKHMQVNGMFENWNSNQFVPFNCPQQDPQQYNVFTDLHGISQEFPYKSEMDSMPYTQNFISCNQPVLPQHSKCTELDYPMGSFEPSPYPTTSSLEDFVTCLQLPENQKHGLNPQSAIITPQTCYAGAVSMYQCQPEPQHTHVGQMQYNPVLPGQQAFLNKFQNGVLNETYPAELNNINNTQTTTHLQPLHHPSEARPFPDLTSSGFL
How it was run: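 A multiplexed format paired cell viability (CellTiter-Fluor fluorescence) with AhR-dependent luciferase output (ONE-Glo luminescence) in the same wells of HepG2 DRE-luc cells after 24 h compound exposure at 37C.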

[20] = target: Peroxisome proliferator-activated receptor gamma (Homo sapiens) (UniProt P37231); assay: qHTS assay to identify small molecule antagonists of the peroxisome proliferator-activated receptor gamma (PPARg) signaling pathway (AID 743191; calls by dose curve; also: series mostly up to about 63 µM; nearly all actives have a fitted effect of over 30% in size)
How it was run: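 GeneBLAzer PPARg UAS-bla HEK293H cells carrying a UAS-driven beta-lactamase reporter were plated at 3000 cells/well, preincubated 5 h at 37C, then given compound for 17 h at 37C; LiveBLAzer B/G FRET substrate was read after 1 h at room temperature.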

Measured: Potency

CC(=O)[O][Pb]([c]1ccccc1)([c]1ccccc1)[c]1ccccc1
active: [1] 0.193 µM | [2] 3860 nM | [3] 110 nM | [4] 172 nM | [5] 9770 nM | [6] 1230 nM | [7] 549 nM | [8] 1100 nM

N#CSCc1ccccc1
not listed: [2] | [8] | [18] | [19] | [20]
inactive: all other assays above

O=C1C(Cl)=C(Cl)C(=O)C(Cl)=C1Cl
inactive and 13.7 µM (active): [4]
active: [1] 10.8 µM and 13.7 µM | [3] 6920 nM | [6] 15500 nM | [18] 13800 nM
inactive: [2] | [5] | [12] | [14] | [8] | [16]
inactive and 19.5 µM (active): [7]

CC(=O)[O-].CC(=O)[O-].O.O.O.[Pb+2]
active: [10] 2730 nM
inactive: [1] | [2] | [3] | [4] | [5] | [6] | [7] | [8]

O.O.O.O=C([O-])[C@H]([O-])[C@@H]([O-])C(=O)[O-].O=C([O-])[C@H]([O-])[C@@H]([O-])C(=O)[O-].[K+].[K+].[Sb+3].[Sb+3]
active: [13] 12400 nM
inactive: [1] | [3] | [4] | [5] | [18] | [7] | [15] | [8]

CO/N=C(/C1=NOCCO1)c1ccccc1Oc1ncnc(Oc2ccccc2Cl)c1F
inactive: [3] | [4] | [5] | [12] | [8]
active: [1] 54.4 µM | [10] 544 nM

CCO/N=C(\CC)C1=C(O)CC(c2c(C)cc(C)cc2C)CC1=O (configuration not stated)
inactive: [1] | [2] | [4] | [6]

O=[N+]([O-])[O-].[Tl+]
inactive: [1] | [2] | [3] | [5] | [6] | [7] | [8]

N#CC(C#N)=NNc1cccc(Cl)c1
active: [1] 9.69 µM | [2] 15400 nM | [3] 490 nM | [4] 27300 nM | [6] 8710 nM | [18] 8710 nM | [7] 5490 nM | [8] 6920 nM

CCC[CH2][Sn]([CH2]CCC)([CH2]CCC)[O][Sn]([CH2]CCC)([CH2]CCC)[CH2]CCC
active: [1] 2.12 µM | [9] 676 nM | [3] 427 nM | [4] 238 nM | [5] 380 nM | [6] 676 nM | [18] 759 nM | [7] 479 nM | [8] 1200 nM

O=C(O)CCCCCCNC1c2ccccc2CCc2ccccc21
not listed: [6] | [9] | [12] | [19] | [20]
inactive: all other assays above

Cc1ccc2cc3c(ccc4ccccc43)c3c2c1CC3
active: [10] 1220 nM
inactive: [1] | [3] | [4] | [5] | [6] | [18] | [7] | [8] | [16] | [17]

O=S(=O)(NS(=O)(=O)C(F)(F)F)C(F)(F)F
inactive: [1] | [3] | [4] | [5] | [6] | [18] | [7] | [8]

NC1CCC(CC2CCC(N)CC2)CC1 (configuration not stated)
not listed: [1] | [7] | [11] | [16] | [17] | [20]
inactive: all other assays above

O=c1c2ccccc2c(=O)c2c1cc(Cl)c1[nH]c3c([nH]c12)c(Cl)cc1c(=O)c2ccccc2c(=O)c13
not listed: [2] | [15] | [18] | [19]
inactive: all other assays above

Cc1ccccc1OP(=O)(Oc1ccccc1C)Oc1ccccc1C
inactive: [1] | [20] | [5] | [7] | [15] | [8] | [17]

Oc1ccc([C@H]2CNCc3c2ccc(O)c3O)cc1O
not listed: [2] | [9] | [10] | [13] | [19] | [20]
inactive: all other assays above

[Cl][Hg][c]1ccccc1
inactive: [16]
active: [1] 1.93 µM | [2] 5450 nM | [3] 776 nM | [4] 1720 nM | [5] 3090 nM | [6] 977 nM | [7] 1550 nM | [8] 1380 nM

C[C@H]1[C@H](c2ccc(Cl)cc2)SC(=O)N1C(=O)NC1CCCCC1
inactive: [1] | [2] | [3] | [4] | [5] | [6] | [7] | [8] | [16]

C=CC(=C)C
not listed: [2] | [11] | [12] | [19]
inactive: all other assays above
